Laboratory results from PubChem BioAssay (NCI).
About 79,000 compounds went through this panel and 15% of them were active in at least one assay; those are over-represented in the sample as a whole. Rule as the data show it: active = growth inhibition above about 70%; inactive = the rest.

What was measured:
[1] = NCI Yeast Anticancer Drug Screen. Data for the rad50 strain (AID 155);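 also: 0% = growth of vehicle-only cultures of the same strain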; details: S. cerevisiae rad50 strain growth inhibition; at 50.0 µM; active compounds read high
Outline: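 Readout: growth inhibition relative to vehicle-treated cultures. Compound exposure was carried out in a genetically defined yeast strain deficient in DNA damage repair.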

[2] = NCI Yeast Anticancer Drug Screen. Data for the mec2-1 strain (AID 157); details: S. cerevisiae mec2-1 strain, at 50.0 µM, active compounds read high
Outline: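 Each compound was tested on mec2-1 yeast, a strain altered in DNA damage repair or cell cycle control. Growth inhibition is reported relative to vehicle.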

[3] = NCI Yeast Anticancer Drug Screen. Data for the sgs1 mgt1 strain (AID 161);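 also: 0% = growth of cultures given vehicle only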; details: S. cerevisiae sgs1 mgt1 strain, at 50.0 µM, active compounds read high
Outline: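 Genetically altered yeast, compound exposure, growth inhibition relative to vehicle.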

[4] = NCI Yeast Anticancer Drug Screen. Data for the cln2 rad14 strain (AID 165);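 also: 0% = growth equal to vehicle treated cultures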; details: S. cerevisiae cln2 rad14 strain, at 50.0 µM, active compounds read high
Outline: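 Test compounds were added to cln2 rad14 yeast cultures; inhibition of growth was then determined by comparison with vehicle treatment.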

[5] = NCI Yeast Anticancer Drug Screen. Data for the bub3 strain (AID 167); details: S. cerevisiae bub3 mutant strain, at 50.0 µM, active compounds read high
Outline: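 Readout: yeast growth inhibition, expressed relative to vehicle-only wells. The test organism is a mutant strain from a panel with lesions in DNA repair or checkpoint genes.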

[6] = NCI Yeast Anticancer Drug Screen. Data for the mlh1 rad18 strain (AID 175); details: S. cerevisiae mlh1 rad18 strain growth inhibition; at 50.0 µM; active compounds read high
Outline: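 Inhibition values reflect reduced growth of mutant yeast versus vehicle-treated controls following compound exposure; the mutations affect DNA damage repair.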

Measured: growth inhibition

CCCCCC(=O)Cc1cc(O)cc2c1C(=O)Oc1cc(O)c(C(=O)O)c(CCCCC)c1O2
inactive: [1] 26.1% | [2] 7.45% | [3] 32% | [4] 17.8% | [5] 16.4% | [6] 16.9%

Cn1c([N+](=O)[O-])cnc1/C=C1\CCc2cc(OCCN3CCCC3)ccc2C1=O
inactive: [1] 30.4% | [2] 24.3% | [3] 36.4% | [4] 21.6% | [5] -2% | [6] 38.3%

Cc1nc2c(=O)n(C)c(=O)n(C)c2nc1CCC(=O)O
inactive: [1] -16.1% | [2] -3.9% | [3] -1.4% | [4] -52.5% | [5] 5.2% | [6] -5.6%

Cc1cc(C)cc(Cc2ccc3ccccc3c2)c1
inactive: [1] 2.9% | [2] -3.65% | [3] -1.15% | [4] -12.3% | [5] 9.45% | [6] 8.45%

Cc1ccccc1NC(=O)CC(=O)NNC(Sc1ccccc1)c1cc(N=Nc2ccc(Br)cc2)ccc1O (stereo not given)
inactive: [1] 19.3% | [2] 14.1% | [3] 27.1% | [4] -3.95% | [5] 17.9% | [6] 18.9%

CC12CC3OC3CC1CCC1C2CCC2(C)C1CCC21OCCO1 (stereo not given)
inactive: [1] 16% | [2] -32.7% | [3] 3.6% | [4] 3.15% | [5] 23.1% | [6] 22.6%

Cc1[nH]n(-c2nc(-c3ccccc3)cc(=O)[nH]2)c(=O)c1CCO
inactive: [1] -11.8% | [2] -31.5% | [3] -25.9% | [4] 10.8% | [5] -7.1% | [6] -13.2%

Cc1cc2nc(CCC(=O)O)c(=O)[nH]c2cc1C
inactive: [1] -22.4% | [2] -24.6% | [3] -4.05% | [4] 13.8% | [5] -24% | [6] -28.8%

C=C1C(=O)OC2/C=C(\C)C(O)CC(O)C(C)(O)CC(OC(=O)/C(C)=C/C)C12 (stereo not given)
inactive: [1] -0.7% | [2] -25.2% | [3] -10.4% | [4] 14.1% | [5] 6.5% | [6] -10.8%

COc1ccc(C(O)(c2ccccc2C)c2ccccc2OC)cc1 (stereo not given)
inactive: [1] 16.1% | [2] -2.4% | [3] 4.2% | [4] -10.8% | [5] 20.7% | [6] 27.9%

CCn1c(=O)ccc2ccc(N(CCO)CCO)nc21
inactive: [1] -19.9% | [2] 8.3% | [3] -0.15% | [4] -3.6% | [5] -9% | [6] 10.1%

COC(=O)CCC1(CCC(=O)OC)CCCCCCC(CCC(=O)OC)(CCC(=O)OC)C(=O)C1=O
inactive: [1] -11.6% | [2] -0.5% | [3] -1.25% | [4] -2.45% | [5] 5.25% | [6] 19.8%

O=C1c2ccccc2C(=O)N1CCCSc1ccc(F)cc1
inactive: [1] 32.8% | [2] -9.5% | [3] 28.4% | [4] 3.5% | [5] 15.3% | [6] 36.2%

O=C(/N=C1\N=Nc2nc(C(C(=O)c3cccc([N+](=O)[O-])c3Cl)c3nc4n(c3O)/C(=N/C(=O)Nc3ccc(Cl)cc3)N=N4)c(O)n21)Nc1ccc(Cl)cc1 (stereo not given)
inactive: [1] 9.35% | [2] -8.2% | [3] 5.25% | [4] -6.65% | [5] 0.7% | [6] 7.1%

C=CC(C)(C)c1c2c(c(O)c3c(=O)c4ccc(O)c(O)c4oc13)C=CC(C)(C)O2
inactive: [1] -12.2% | [2] -12% | [3] 3.35% | [4] -5.2% | [5] -7.7% | [6] -4.05%

Nc1ccc2nc(-c3ccccc3)[nH]c2c1
inactive: [1] -13.8% | [2] -8.65% | [3] -13.3% | [4] 1.55% | [5] 0.6% | [6] -3.8%

On1ccc(N2CCOCC2)cc1=NC1CCCCC1
inactive: [1] 25.9% | [2] 14.9% | [3] 14.5% | [4] 17.6% | [5] 3.7% | [6] 25.7%

CN(Cc1cnc2nc(N)nc(N)c2n1)c1ccc(C(=O)NC(CCCCN)C(=O)O)cc1 (stereo not given)
inactive: [1] -0.05% | [2] -9.4% | [3] -0.05% | [4] -15.8% | [5] -2.05% | [6] 30.9%

O=C(O)/C(O)=C(/O)C(=O)O.[NH-]C1CCCCC1[NH-].[Pt+2]
inactive: [1] 27.3% | [2] 29.1% | [3] 28.4% | [4] 16.1% | [5] 26.9% | [6] 25.6%

[Cl][Pt+2][Cl].[NH-]CC1([NH-])CCCCC1
inactive: [1] -10.2% | [2] 14.1% | [3] -19.6% | [4] -2.8% | [5] -5.6% | [6] -31.9%
